Our source for the inhibition values is ChEMBL document CHEMBL1961873, “Compounds: GSK PKIS; Assays: Nanosyn kinase panel” (2012).

Test [1] deals with 5'-AMP-activated protein kinase catalytic subunit alpha-2 (Homo sapiens) (UniProt P54646). To be noted: at 1 µM.
Test [2] deals with T1, NUAK family SNF1-like kinase 1 (Homo sapiens) (UniProt O60285).
T1 sequence (whole entry): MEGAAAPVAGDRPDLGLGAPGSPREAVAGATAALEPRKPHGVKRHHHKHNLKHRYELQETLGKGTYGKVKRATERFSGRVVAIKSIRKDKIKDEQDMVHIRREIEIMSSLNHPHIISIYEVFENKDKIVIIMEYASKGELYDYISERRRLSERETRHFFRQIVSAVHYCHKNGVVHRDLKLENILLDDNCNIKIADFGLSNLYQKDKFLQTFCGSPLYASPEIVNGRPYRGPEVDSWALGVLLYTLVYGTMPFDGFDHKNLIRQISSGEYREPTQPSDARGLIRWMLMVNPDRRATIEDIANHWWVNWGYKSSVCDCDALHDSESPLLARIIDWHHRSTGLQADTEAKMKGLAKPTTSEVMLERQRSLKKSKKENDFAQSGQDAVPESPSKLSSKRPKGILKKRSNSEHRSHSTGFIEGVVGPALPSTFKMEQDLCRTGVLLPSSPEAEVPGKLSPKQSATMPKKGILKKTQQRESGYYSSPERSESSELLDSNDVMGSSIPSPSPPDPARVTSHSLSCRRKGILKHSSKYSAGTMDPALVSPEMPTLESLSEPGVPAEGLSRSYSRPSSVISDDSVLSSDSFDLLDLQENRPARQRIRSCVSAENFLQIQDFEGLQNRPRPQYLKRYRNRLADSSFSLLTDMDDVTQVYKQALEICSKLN
To be noted: at 0.1 µM.

The target of test [3] is T1, NUAK family SNF1-like kinase 1 (Homo sapiens). To be noted: at 1 µM.
Test [4] concerns the target T2, Serine/threonine-protein kinase BRSK1 (Homo sapiens) (UniProt Q8TDC3).
T2 sequence (whole entry): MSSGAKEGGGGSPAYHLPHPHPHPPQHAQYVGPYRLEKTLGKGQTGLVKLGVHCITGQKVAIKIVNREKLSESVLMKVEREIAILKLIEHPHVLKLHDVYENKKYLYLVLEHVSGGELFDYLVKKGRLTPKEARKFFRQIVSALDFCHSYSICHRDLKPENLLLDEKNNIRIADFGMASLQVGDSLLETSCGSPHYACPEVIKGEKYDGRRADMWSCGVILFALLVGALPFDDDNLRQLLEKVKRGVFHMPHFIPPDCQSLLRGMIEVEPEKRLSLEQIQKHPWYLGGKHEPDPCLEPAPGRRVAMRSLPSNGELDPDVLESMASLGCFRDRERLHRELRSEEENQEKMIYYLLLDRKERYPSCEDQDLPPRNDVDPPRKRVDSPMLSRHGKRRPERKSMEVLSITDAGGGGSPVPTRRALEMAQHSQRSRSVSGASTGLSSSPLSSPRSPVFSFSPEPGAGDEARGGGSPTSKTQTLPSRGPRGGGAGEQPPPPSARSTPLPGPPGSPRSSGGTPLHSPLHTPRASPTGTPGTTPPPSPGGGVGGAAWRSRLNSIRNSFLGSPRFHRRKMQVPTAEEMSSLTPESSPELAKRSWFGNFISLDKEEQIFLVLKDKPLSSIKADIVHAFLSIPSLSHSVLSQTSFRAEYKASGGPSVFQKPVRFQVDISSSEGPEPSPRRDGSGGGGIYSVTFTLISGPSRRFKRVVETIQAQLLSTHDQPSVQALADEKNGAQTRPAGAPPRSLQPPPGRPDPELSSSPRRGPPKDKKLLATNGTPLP
To be noted: at 0.1 µM.

Test [5] has as its target T2, Serine/threonine-protein kinase BRSK1 (Homo sapiens). As to conditions: at 1 µM.
For test [6], the target named is T3, Serine/threonine-protein kinase BRSK2 (Homo sapiens) (UniProt Q8IWQ3).
T3 sequence (whole entry): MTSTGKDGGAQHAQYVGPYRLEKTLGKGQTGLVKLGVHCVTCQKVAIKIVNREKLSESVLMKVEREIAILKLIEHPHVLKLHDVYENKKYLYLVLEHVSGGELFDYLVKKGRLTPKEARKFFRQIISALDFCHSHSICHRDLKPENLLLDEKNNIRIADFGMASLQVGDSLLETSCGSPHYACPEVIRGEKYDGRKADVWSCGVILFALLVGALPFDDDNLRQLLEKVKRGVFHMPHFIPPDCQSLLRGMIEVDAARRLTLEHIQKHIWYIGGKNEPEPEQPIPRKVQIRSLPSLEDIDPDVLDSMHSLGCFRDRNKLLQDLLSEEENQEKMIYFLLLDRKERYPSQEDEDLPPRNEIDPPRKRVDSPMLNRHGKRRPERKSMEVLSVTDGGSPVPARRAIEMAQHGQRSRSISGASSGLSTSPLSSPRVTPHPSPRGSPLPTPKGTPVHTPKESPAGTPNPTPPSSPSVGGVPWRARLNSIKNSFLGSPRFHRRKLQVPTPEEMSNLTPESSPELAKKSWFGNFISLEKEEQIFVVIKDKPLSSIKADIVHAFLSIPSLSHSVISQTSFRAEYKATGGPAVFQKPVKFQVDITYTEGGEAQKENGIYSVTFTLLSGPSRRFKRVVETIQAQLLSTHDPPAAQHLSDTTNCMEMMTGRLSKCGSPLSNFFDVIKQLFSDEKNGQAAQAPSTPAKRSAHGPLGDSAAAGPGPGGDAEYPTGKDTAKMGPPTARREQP
As to conditions: at 0.1 µM.

For test [7], the target named is T3, Serine/threonine-protein kinase BRSK2 (Homo sapiens). As to conditions: at 1 µM.
For test [8], the target named is Calcium/calmodulin-dependent protein kinase type 1D (Homo sapiens) (UniProt Q8IU85). To be noted: at 0.1 µM.
For test [9] the target is unchanged. As to conditions: at 1 µM.
In test [10] the target is Calcium/calmodulin-dependent protein kinase type II subunit alpha (Homo sapiens) (UniProt Q9UQM7). To be noted: at 0.1 µM.
Test [11] has the same target. To be noted: at 1 µM.
In test [12] the target is Calcium/calmodulin-dependent protein kinase type II subunit delta (Homo sapiens) (UniProt Q13557). To be noted: at 0.1 µM.
Test [13] has the same target. To be noted: at 1 µM.
Test [14] concerns the target T4, Calcium/calmodulin-dependent protein kinase type IV (Homo sapiens) (UniProt Q16566).
T4 sequence (whole entry): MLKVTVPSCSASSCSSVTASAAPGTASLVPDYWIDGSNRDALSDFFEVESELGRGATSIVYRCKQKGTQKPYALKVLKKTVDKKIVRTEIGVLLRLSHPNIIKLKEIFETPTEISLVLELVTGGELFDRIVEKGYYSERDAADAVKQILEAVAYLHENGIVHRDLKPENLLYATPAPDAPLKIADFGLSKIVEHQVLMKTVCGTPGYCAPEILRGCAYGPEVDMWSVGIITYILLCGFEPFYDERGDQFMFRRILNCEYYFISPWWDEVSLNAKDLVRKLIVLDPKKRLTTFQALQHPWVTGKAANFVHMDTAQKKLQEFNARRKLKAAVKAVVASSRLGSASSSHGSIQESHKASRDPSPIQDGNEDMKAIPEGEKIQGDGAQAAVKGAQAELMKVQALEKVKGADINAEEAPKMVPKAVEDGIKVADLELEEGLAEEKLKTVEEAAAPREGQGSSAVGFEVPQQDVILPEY
As to conditions: at 0.1 µM.

The target in test [15] is T4, Calcium/calmodulin-dependent protein kinase type IV (Homo sapiens). To be noted: at 1 µM.
The target of test [16] is T5, Serine/threonine-protein kinase Chk1 (Homo sapiens) (UniProt O14757).
T5 sequence (whole entry): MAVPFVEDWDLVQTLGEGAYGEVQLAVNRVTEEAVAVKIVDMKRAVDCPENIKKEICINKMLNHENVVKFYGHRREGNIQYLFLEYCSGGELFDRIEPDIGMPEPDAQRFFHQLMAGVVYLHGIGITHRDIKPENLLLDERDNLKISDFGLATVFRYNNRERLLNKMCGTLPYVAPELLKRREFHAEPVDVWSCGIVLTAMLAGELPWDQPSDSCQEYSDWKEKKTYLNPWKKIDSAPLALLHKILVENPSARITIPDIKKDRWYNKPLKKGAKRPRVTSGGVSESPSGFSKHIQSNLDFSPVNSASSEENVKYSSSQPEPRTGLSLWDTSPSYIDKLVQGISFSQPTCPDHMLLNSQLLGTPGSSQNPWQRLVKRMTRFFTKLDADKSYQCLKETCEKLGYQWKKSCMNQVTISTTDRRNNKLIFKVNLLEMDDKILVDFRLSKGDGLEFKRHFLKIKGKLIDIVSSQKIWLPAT
As to conditions: at 0.1 µM.

Test [17] concerns the target T5, Serine/threonine-protein kinase Chk1 (Homo sapiens). As to conditions: at 1 µM.
Test [18] concerns the target Serine/threonine-protein kinase Chk2 (Homo sapiens) (UniProt O96017). To be noted: at 0.1 µM.
For test [19] the target is unchanged. As to conditions: at 1 µM.
In test [20] the target is Death-associated protein kinase 1 (Homo sapiens) (UniProt P53355). To be noted: at 0.1 µM.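 Note: reported figure is the mean inhibition of DAPK1.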

The inhibition is the drop in the measured response relative to a control, in per cent.

The structures appear in SMILES notation.

Chain of 5'-AMP-activated protein kinase catalytic subunit alpha-2 (Homo sapiens) (P54646 whole entry, looked up): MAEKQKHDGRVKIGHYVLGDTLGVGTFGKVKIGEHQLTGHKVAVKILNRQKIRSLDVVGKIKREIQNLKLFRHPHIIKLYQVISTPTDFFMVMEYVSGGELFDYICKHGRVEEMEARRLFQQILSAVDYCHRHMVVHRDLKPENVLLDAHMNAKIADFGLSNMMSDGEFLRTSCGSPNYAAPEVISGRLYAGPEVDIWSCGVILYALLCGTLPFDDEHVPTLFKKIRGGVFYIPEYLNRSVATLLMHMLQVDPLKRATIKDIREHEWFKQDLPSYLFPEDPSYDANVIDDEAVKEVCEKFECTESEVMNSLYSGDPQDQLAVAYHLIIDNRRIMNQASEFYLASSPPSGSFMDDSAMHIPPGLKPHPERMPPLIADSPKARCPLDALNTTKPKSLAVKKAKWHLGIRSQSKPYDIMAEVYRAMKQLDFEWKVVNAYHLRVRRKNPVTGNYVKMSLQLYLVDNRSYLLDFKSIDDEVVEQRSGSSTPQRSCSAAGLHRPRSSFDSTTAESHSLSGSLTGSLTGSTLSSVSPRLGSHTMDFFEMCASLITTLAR
Chain of Calcium/calmodulin-dependent protein kinase type 1D (Homo sapiens) (Q8IU85 whole entry, looked up): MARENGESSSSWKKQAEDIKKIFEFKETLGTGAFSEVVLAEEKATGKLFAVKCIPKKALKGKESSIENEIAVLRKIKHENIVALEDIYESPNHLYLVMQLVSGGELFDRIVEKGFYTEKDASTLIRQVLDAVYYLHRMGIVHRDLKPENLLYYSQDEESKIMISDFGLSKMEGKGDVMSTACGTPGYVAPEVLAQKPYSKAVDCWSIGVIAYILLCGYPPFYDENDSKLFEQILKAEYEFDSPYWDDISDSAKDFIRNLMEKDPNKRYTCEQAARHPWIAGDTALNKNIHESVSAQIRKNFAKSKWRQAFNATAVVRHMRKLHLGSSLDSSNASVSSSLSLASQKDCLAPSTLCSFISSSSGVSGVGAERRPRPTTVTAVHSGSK
Chain of Calcium/calmodulin-dependent protein kinase type II subunit delta (Homo sapiens) (Q13557 whole entry): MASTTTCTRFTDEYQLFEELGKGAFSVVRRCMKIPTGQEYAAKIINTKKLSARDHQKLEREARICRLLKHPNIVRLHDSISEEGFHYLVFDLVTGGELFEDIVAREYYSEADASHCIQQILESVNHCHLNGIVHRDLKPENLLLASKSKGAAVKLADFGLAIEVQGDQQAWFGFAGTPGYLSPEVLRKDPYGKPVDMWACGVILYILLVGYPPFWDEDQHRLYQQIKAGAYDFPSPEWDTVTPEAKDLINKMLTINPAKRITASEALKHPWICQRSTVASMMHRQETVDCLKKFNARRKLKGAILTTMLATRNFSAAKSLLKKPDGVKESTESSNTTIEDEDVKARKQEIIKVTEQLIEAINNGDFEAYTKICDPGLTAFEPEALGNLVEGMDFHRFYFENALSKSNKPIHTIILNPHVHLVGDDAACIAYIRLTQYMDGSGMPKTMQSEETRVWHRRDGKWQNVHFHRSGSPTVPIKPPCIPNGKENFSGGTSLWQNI
Chain of Serine/threonine-protein kinase Chk2 (Homo sapiens) (O96017 whole entry): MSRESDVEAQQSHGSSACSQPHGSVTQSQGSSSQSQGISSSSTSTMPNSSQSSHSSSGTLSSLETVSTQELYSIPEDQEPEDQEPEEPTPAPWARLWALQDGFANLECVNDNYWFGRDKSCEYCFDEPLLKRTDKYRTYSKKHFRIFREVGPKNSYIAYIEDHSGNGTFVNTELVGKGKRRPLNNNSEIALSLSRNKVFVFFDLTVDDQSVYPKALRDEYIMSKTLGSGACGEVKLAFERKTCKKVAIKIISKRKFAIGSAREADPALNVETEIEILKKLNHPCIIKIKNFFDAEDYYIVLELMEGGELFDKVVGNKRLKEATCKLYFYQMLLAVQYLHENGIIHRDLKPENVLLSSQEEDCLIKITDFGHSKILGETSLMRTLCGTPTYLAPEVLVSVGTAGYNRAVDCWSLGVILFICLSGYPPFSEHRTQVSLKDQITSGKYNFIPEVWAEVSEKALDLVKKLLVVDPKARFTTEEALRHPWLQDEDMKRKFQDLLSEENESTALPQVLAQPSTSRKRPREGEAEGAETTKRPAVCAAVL
Chain of Death-associated protein kinase 1 (Homo sapiens) (P53355 whole entry, looked up): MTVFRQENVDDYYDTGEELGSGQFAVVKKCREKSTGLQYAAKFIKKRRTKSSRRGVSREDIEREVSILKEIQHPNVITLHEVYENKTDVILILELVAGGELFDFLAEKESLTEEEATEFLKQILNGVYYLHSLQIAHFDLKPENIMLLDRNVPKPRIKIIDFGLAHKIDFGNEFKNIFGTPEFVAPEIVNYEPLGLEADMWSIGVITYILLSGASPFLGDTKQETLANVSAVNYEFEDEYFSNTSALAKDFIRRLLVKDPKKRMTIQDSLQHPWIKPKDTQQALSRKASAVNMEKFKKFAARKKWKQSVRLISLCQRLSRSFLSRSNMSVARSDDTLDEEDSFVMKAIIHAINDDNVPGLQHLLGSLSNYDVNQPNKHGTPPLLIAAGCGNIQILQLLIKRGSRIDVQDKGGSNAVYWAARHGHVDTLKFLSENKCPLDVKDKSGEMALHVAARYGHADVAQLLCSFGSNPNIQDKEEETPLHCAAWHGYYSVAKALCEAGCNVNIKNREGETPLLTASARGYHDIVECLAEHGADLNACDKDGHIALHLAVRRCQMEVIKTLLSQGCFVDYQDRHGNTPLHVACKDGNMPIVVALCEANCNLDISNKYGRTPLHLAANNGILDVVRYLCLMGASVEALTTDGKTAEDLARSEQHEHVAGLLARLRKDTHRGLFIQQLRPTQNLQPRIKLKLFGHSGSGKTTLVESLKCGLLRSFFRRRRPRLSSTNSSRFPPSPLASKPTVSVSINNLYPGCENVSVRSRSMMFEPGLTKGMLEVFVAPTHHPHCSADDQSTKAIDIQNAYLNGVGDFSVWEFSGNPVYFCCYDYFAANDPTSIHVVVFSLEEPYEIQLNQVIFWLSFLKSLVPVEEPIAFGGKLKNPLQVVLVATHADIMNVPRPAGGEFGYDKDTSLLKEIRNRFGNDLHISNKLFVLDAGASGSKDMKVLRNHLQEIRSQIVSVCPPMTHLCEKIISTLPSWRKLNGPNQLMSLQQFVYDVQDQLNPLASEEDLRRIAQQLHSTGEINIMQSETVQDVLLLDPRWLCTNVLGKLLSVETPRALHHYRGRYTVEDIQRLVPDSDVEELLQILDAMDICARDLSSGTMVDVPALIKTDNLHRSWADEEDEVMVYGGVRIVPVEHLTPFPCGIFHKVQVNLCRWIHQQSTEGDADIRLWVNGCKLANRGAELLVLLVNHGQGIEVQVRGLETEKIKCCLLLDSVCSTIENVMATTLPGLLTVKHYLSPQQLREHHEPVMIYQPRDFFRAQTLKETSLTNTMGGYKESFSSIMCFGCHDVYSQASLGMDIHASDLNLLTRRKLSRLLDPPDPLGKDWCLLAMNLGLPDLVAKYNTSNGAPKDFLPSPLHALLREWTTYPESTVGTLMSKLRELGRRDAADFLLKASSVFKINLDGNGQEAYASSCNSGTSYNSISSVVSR
Chain of Calcium/calmodulin-dependent protein kinase type II subunit alpha (Homo sapiens) (Q9UQM7 whole entry): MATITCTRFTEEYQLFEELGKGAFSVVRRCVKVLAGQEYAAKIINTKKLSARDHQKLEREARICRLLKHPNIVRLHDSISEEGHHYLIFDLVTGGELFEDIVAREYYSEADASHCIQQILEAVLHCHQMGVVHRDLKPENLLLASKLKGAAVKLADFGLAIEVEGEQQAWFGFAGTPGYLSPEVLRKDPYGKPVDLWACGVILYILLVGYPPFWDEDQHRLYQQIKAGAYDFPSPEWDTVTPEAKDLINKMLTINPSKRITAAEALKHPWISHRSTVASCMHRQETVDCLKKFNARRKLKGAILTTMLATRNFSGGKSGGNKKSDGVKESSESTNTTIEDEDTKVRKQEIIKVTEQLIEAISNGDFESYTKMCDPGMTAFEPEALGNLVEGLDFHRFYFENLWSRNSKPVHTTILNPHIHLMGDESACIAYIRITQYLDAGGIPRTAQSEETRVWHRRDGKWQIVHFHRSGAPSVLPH

For the compound `Cc1cc(O)cc(C)c1/C=C/c1cncc(-c2nn[nH]n2)c1`, the inhibition was determined as 4.51% in test [1]; 3.07% in [2]; 5.08% in test [3]; 3.46% in [4]; 19.2% in test [5]; 2.49% in test [6]. For the same compound, the inhibition is 13.2% in [7]; 0.18% in [8]; -0.55% in test [9]; 6.31% in [10]; 3.79% in [11]; 4.52% in test [12]. In addition, the inhibition in test [13] is 4.7%; in test [14], -0.07%; in test [15], -1.05%; in [16] it was -7.2%; in [17], 2.19%; in test [18], 3.38%. Moreover, the inhibition amounted to 5.57% in [19] and 3.16% in test [20].

Turning to `NS(=O)(=O)c1ccc(N/N=C2\C(=O)Nc3ccc(C(=O)NCCc4c[nH]cn4)cc32)cc1`, the inhibition in test [1] turned out to be 63.6%; in [2], 54.2%; in test [3], 83.5%; in test [4], 21.6%; in test [5], 63.5%; in test [6], 34.6%. The inhibition in [7] was determined as 74.9%; in test [8], 1.24%; in test [9] it was 3.93%; in test [10], 5.62%; in test [11] it was 10.6%; in test [12], 8.76%. The inhibition was found to be 32.5% in test [13]; 0.01% in test [14]; 0.46% in test [15]; 4.59% in [16]; 17.2% in [17]; 4.59% in test [18]. The inhibition was 18.3% in [19] and 4.26% in [20].

As for `COc1cc2c(cc1Nc1nc(N3CCc4ccccc43)c3cc[nH]c3n1)N(C(=O)CN(C)C)CC2`, the inhibition in test [1] is 3.8%; in test [2], 4.37%; in test [3], -4.13%; in [4] it was 2.17%; in test [5] it was 0.61%; in test [6] it was 0.98%. In addition, the inhibition came out at 1.3% in [7]; 0.34% in test [8]; 2.58% in test [9]; 3.95% in [10]; 4.08% in [11]; 3.43% in test [12]. Further, the inhibition worked out at 2.99% in test [13]; 2.17% in test [14]; 3.69% in test [15]; 0.15% in [16]; 3.74% in [17]; 1.34% in test [18]. In addition, the inhibition in test [19] is 7.08%; in test [20], 2.95%.

With `[O-][S+]1CCN(Cc2ccc(-c3ccc4ncnc(Nc5ccc(OCc6ccccc6)c(F)c5)c4c3)o2)CC1`, the inhibition in test [2] came to 1.72%; in test [3], 2.16%; in test [4] it was 3.74%; in test [5], 5.47%; in test [6] it was 4.69%; in test [7], 5.63%. Further, the inhibition in test [8] was -0.91%; in test [9], 1.4%; in [10] it was 1.36%; in test [11] it was 2.39%; in [12], 2.36%; in test [13], 2.19%. Further, the inhibition was determined as 0.91% in [14]; 0.5% in [15]; 0.15% in test [16]; 3.65% in test [17]; 2.23% in test [18]; 7.61% in test [19]. Besides, the inhibition in test [20] was determined as 2.43%.
